Results reported in PubChem BioAssay (NCI).
About 83,000 compounds went through this panel and 20% of them were active in at least one assay; those are over-represented in the sample as a whole.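 Values shown are percent growth following 48 h exposure of cells in 96-well plates to a single concentration of compound; below 10 was considered active.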 Unmarked numbers belong to inactive results. Active and inactive are the calls of the source.

The compounds below were run on HCT-15 colon (assay: NCI-60 one-dose screen, 48 h (100 = growth as untreated, 0 = no growth, -100 = all killed)). Conditions: 10 µM.

SMILES	growth
Cc1cc(C)c(CCc2cc(C)c(C)cc2C)cc1C	117%
O=C1OCC2=C1C(c1ccc(Cl)c(Cl)c1)c1cc3c(cc1N2CCO)OCCO3 (stereo not given)	18.3%
c1ccc2c(c1)oc1c3c(ccc12)NCCC3	81.1%
O=C(CNC(=O)OCc1ccccc1)NCC(=O)Oc1ccc([N+](=O)[O-])cc1	105%
COC(=O)c1c(-c2ccccc2)csc1NC(=O)c1c(-c2ccccc2)noc1C	14.5%
COc1cc(CNc2ccccc2C(=O)N2CCN(C(=O)c3cc(-c4cc(OC)c(OC)c(OC)c4)n4nc(-c5ccccc5)cc4n3)CC2)cc(OC)c1OC	42.8%
CN1CCCNc2c(c(=O)c2=O)NCCCN(C)CCCNc2c(c(=O)c2=O)NCCCN(C)CCCNc2c(c(=O)c2=O)NCCCN(C)CCCNc2c(c(=O)c2=O)NCCCN(C)CCCNc2c(c(=O)c2=O)NCCCN(C)CCCNc2c(c(=O)c2=O)NCCCN(C)CCCNc2c(c(=O)c2=O)NCCC1	62.4%
COc1ccc2c(c1)C(=O)c1c-2c(OCCN2CCCCC2)nc2ccc(OC)cc12	26.2%
CCCCCCCCCCCCCCCCCC(=O)OCCCCCCC	95.5%
COc1cc([C@@H]2c3cc4c(cc3C(Br)[C@H]3COC(=O)[C@H]23)OCO4)cc(OC)c1OC (stereo not given in full)	-3.53% (active)
COc1ccc(Cn2c(C(N)=O)cc3c2-c2nc(N)ncc2CCC3)cc1	91.1%
CN(C)CCOc1nc2ccccc2c2c1-c1ccc(Cl)cc1C2=O	5.59% (active)
CO/N=C(/C(=O)NC1C(=O)N2C(C(=O)O)=C(COC(N)=O)CSC12)c1ccco1 (stereo not given)	104%
O=C(O)C(SC(C(=O)O)c1ccccc1)c1ccccc1 (stereo not given)	99.8%
CC(=O)c1cc(Cl)ccc1O	98.9%
O=C(NN1C(=O)CSC1c1ccc(Cl)cc1)c1cccnc1 (stereo not given)	119%
N=C1c2nc3n(c2C(=O)c2nc4n(c21)CCCC4)CCCC3	6.18% (active)
CCc1ccc2c(c1)N(CCO)C1=C(C(=O)OC1)C2c1ccccc1 (stereo not given)	71.6%
CC1CC(=O)OC(C)C1 (stereo not given)	104%
Oc1[nH]c2ccc(Cl)cc2c1/C=c1/ccc2c(c1)N=C(c1cc(F)cc(F)c1)N=2	46.1%

SMILES	growth
CCN(CC)CCN1CC(=O)Nc2cc(Cl)ccc21	107%
CN(C)CCS(=O)(=O)CCN(C)C	103%
FC(F)(F)c1ccc2nc(-c3nc(-c4ccccc4)n4ccccc34)[nH]c2c1	60.4%
COc1cccc(C2C3=C(COC3=O)N(CCO)c3cc(OC)ccc32)c1 (stereo not given)	11.3%
O=C(O)CN1C(=O)c2cccc3cccc(c23)C1=O	108%
Nc1ccn(C2CC(O)C(CO)O2)c(=O)n1 (stereo not given)	102%
CCn1cc(C(=O)O)c(=O)c2cnc(N3CCCC3)nc21	111%
O=c1cc(-c2ccccc2)[nH]n1-c1nc2ccccc2[nH]1	30.7%
Cc1ccc(NC(=O)CSc2nc3ccccc3c(=O)n2CCc2ccccc2)c(C(=O)O)c1	107%
COc1ccc(NC(=O)CSc2nc3ccccc3c(=O)n2CCc2ccccc2)cc1	92.1%
C[N+](C)(C)c1ncnc2nc[nH]c12	94.2%
O=C1OCC2=C1C(c1cccc(Br)c1)c1cc3c(cc1N2CCO)CCC3 (stereo not given)	8.3% (active)
O=c1c2ccccc2nc(SCCN2CCCCC2)n1CCc1ccccc1	80.7%
COc1cc(NC(=O)CSc2nc3ccccc3c(=O)n2CCc2ccccc2)cc(OC)c1OC	89%
CC(C)=CCc1ccc(O)c(=O)cc1C(C)C	38.1%
COc1ccc(C2CC(c3ccc(N(C)C)cc3)=NN2c2ccc(S(N)(=O)=O)cc2)cc1 (stereo not given)	43%
Nc1ncn([C@@H]2O[C@H](CO)[C@@H](O)[C@H]2O)c(=O)n1	22.9%
Oc1[nH]c2ccc(Cl)cc2c1/C=c1/ccc2c(c1)N=C(c1cccs1)N=2	55.4%
CCOC(=O)CNC(=O)CCCCSc1ncnc2nc[nH]c12	101%
N=c1c2c(-c3ccccc3)c(-c3ccccc3)n(Cc3ccccc3)c2ncn1CCCO	28.1%
